From PubChem BioAssay AID1159580 (chemical genetic matrix, 2015)
About 2,000 (36%) of roughly 5,500 compounds were called active. Roughly 18% stayed inconclusive and do not appear here. Rule as the data show it: active = normalized growth mostly below about 0.91 (no sharp cut-off); inconclusive = no clear call, values can overlap the other calls; inactive = mostly above about 0.92. The list shows a part of the results.

Assay: chemical genetic growth profiling, strain panel (AID 1159580);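 also: tested at 20 µM; growth read once vehicle control cultures reached saturation at 30 °C; 1 = growth at the plate median or of vehicle wells; lower values mean less growth of the strain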
Conditions: growth OD

Measured: normalized growth

CC(=O)Oc1cccc(O)c1
inactive: S. cerevisiae deletion strains, locus YJR075W, strain HOC1, hits give low values 1 | S. cerevisiae deletion strains, locus YKL009W, strain mrt4, hits give low values 1.01 | S. cerevisiae deletion strains, locus YKL068W, hits give low values 1 | S. cerevisiae deletion strains, locus YKL085W, strain MDH1 (second series), hits give low values 1 | S. cerevisiae deletion strains, locus YKL085W, strain MDH1, hits give low values 1 | S. cerevisiae deletion strains, locus YKL160W, strain elf1, hits give low values 1.01 | S. cerevisiae deletion strains, locus YKL190W, strain CNB1, hits give low values 1 | S. cerevisiae deletion strains, locus YKR001C, strain vps1, hits give low values 1.02 | S. cerevisiae deletion strains, locus YKR026C, strain gcn3, hits give low values 1.01 | S. cerevisiae deletion strains, locus YKR091W, strain srl3, hits give low values 1.01 | S. cerevisiae deletion strains, locus YLL001W, strain dnm1, hits give low values 1.02 | S. cerevisiae deletion strains, locus YLL026W, hits give low values 1.01 | S. cerevisiae deletion strains, locus YLL041C, strain sdh2, hits give low values 1.01 | S. cerevisiae deletion strains, locus YLR027C, strain aat2, hits give low values 1.03 | S. cerevisiae deletion strains, locus YLR039C, strain RIC1, hits give low values 1.04 | S. cerevisiae deletion strains, locus YLR058C, strain SHM2, hits give low values 1.01 | S. cerevisiae deletion strains, locus YLR102C, strain apc9, hits give low values 1.01 | S. cerevisiae deletion strains, locus YLR113W, strain HOG1, hits give low values 0.982 | S. cerevisiae deletion strains, locus YLR221C, strain rsa3, hits give low values 1.03 | S. cerevisiae deletion strains, locus YLR258W, strain gsy2, hits give low values 1.02 | S. cerevisiae deletion strains, locus YLR262C, strain YPT6 (second series), hits give low values 1.04 | S. cerevisiae deletion strains, locus YLR262C, strain YPT6, hits give low values 1.05 | S. cerevisiae deletion strains, locus YLR268W, strain sec22, hits give low values 1.02 | S. cerevisiae deletion strains, locus YLR320W, strain mms22, hits give low values 1.04 | S. cerevisiae deletion strains, locus YLR330W, strain CHS5, hits give low values 1.01 | S. cerevisiae deletion strains, locus YLR342W, strain FKS1 (second series), hits give low values 1.01 | S. cerevisiae deletion strains, locus YLR342W, strain FKS1, hits give low values 1.03 | S. cerevisiae deletion strains, locus YLR357W, strain rsc2, hits give low values 1.02 | S. cerevisiae deletion strains, locus YLR370C, strain arc18, hits give low values 1.01 | S. cerevisiae deletion strains, locus YLR371W, strain rom2, hits give low values 1 | S. cerevisiae deletion strains, locus YLR384C, strain iki3, hits give low values 1.01 | S. cerevisiae deletion strains, locus YLR418C, strain cdc73, hits give low values 1.05 | S. cerevisiae deletion strains, locus YML016C, strain PPZ1, hits give low values 1.01 | S. cerevisiae deletion strains, locus YML032C, strain rad52, hits give low values 1.02 | S. cerevisiae deletion strains, locus YML120C, strain ndi1, hits give low values 1.01 | S. cerevisiae deletion strains, locus YML124C, strain tub3, hits give low values 1.01 | S. cerevisiae deletion strains, locus YMR058W, strain fet3, hits give low values 1.03 | S. cerevisiae deletion strains, locus YMR078C, strain ctf18, hits give low values 1.02 | S. cerevisiae deletion strains, locus YMR125W, strain sto1, hits give low values 1.03 | S. cerevisiae deletion strains, locus YMR129W, hits give low values 1.01 | S. cerevisiae deletion strains, locus YMR205C, strain PFK2, hits give low values 1.03 | S. cerevisiae deletion strains, locus YMR223W, strain ubp8, hits give low values 1.02 | S. cerevisiae deletion strains, locus YMR231W, strain pep5, hits give low values 1.01 | S. cerevisiae deletion strains, locus YMR263W, strain SAP30, hits give low values 1 | S. cerevisiae deletion strains, locus YMR307W, strain GAS1, hits give low values 0.985 | S. cerevisiae deletion strains, locus YNL067W, strain RPL9B, hits give low values 0.996 | S. cerevisiae deletion strains, locus YNL071W, strain lat1, hits give low values 1.02 | S. cerevisiae deletion strains, locus YNL128W, strain TEP1, hits give low values 1.01 | S. cerevisiae deletion strains, locus YNL183C, strain NPR1, hits give low values 0.938 | S. cerevisiae deletion strains, locus YNL209W, strain ssb2, hits give low values 1.04 | S. cerevisiae deletion strains, locus YNL233W, strain BNI4, hits give low values 0.993 | S. cerevisiae deletion strains, locus YNL248C, strain rpa49, hits give low values 1.03 | S. cerevisiae deletion strains, locus YNL250W, strain rad50, hits give low values 1.06 | S. cerevisiae deletion strains, locus YNL271C, strain bni1, hits give low values 1.01 | S. cerevisiae deletion strains, locus YNL298W, strain CLA4, hits give low values 1.03 | S. cerevisiae deletion strains, locus YNL307C, strain MCK1, hits give low values 1.02 | S. cerevisiae deletion strains, locus YNL322C, strain KRE1 (second series), hits give low values 1.01 | S. cerevisiae deletion strains, locus YNR049C, strain mso1, hits give low values 1 | S. cerevisiae deletion strains, locus YNR052C, strain pop2, hits give low values 1.01 | S. cerevisiae deletion strains, locus YOL006C, strain TOP1, hits give low values 0.999 | S. cerevisiae deletion strains, locus YOL012C, strain htz1 0.912 | S. cerevisiae deletion strains, locus YOL147C, strain pex11, hits give low values 1.01 | S. cerevisiae deletion strains, locus YOR001W, strain rrp6, hits give low values 1.05 | S. cerevisiae deletion strains, locus YOR061W, strain CKA2, hits give low values 1.01 | S. cerevisiae deletion strains, locus YOR069W, strain VPS5, hits give low values 1 | S. cerevisiae deletion strains, locus YOR070C, strain gyp1, hits give low values 1.02 | S. cerevisiae deletion strains, locus YOR080W, strain dia2, hits give low values 1.01 | S. cerevisiae deletion strains, locus YOR083W, strain WHI5, hits give low values 1.01 | S. cerevisiae deletion strains, locus YOR106W, strain vam3, hits give low values 1.02 | S. cerevisiae deletion strains, locus YOR136W, strain idh2, hits give low values 1.02 | S. cerevisiae deletion strains, locus YOR144C, strain elg1, hits give low values 1.01 | S. cerevisiae deletion strains, locus YOR184W, strain ser1, hits give low values 1.03 | S. cerevisiae deletion strains, locus YOR231W, strain MKK1, hits give low values 0.977 | S. cerevisiae deletion strains, locus YOR265W, strain rbl2, hits give low values 1 | S. cerevisiae deletion strains, locus YOR270C, strain vph1, hits give low values 1.07 | S. cerevisiae deletion strains, locus YOR290C, strain snf2, hits give low values 1.01 | S. cerevisiae deletion strains, locus YOR316C, strain cot1, hits give low values 1.01 | S. cerevisiae deletion strains, locus YPL051W, strain arl3, hits give low values 1.04 | S. cerevisiae deletion strains, locus YPL078C, strain atp4, hits give low values 1.03 | S. cerevisiae deletion strains, locus YPL106C, strain sse1, hits give low values 1.01 | S. cerevisiae deletion strains, locus YPL240C, strain hsp82, hits give low values 1.03 | S. cerevisiae deletion strains, locus YPL241C, strain CIN2, hits give low values 1.01 | S. cerevisiae deletion strains, locus YPL256C, strain CLN2, hits give low values 0.951 | S. cerevisiae deletion strains, locus YPR119W, strain clb2, hits give low values 1.01 | S. cerevisiae deletion strains, locus YPR141C, strain kar3, hits give low values 1.01 | S. cerevisiae deletion strains, locus YPR163C, strain tif3, hits give low values 1.02 | S. cerevisiae deletion strains, locus YPR167C, strain met16, hits give low values 1.01 | S. cerevisiae deletion strains, strain wtn01, hits give low values 1.03 | S. cerevisiae strains, strain wild type, hits give low values 1.01
